T cruzi growth-1: T. cruzi proliferation inhibition; inhibition, % at 8.34 µM; 5.9% of 77,000 active; AID 624255; T. cruzi beta-gal in NIH3T3, GalScreen luminescence, 90 h;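 active means mean inhibition above about 93%, with at least 55% of replicates each passing it, limit read from the data, passing the limit was not always enough; inconclusive means only one of those two conditions holds; inactive means neither condition holds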
Pf Dd2 inh: blocks growth of Plasmodium falciparum Dd2 parasites; 2.3% of 94,000 active; activity change, % at 10 µM; AID 1159554; P. falciparum Dd2 growth, SYBR Green, 72 h; hits give low values; in the data active means activity change below about -80%; inconclusive means no clear call, values can overlap the other calls
C diff HTS: inhibitors of Clostridium difficile growth; growth activity, negative = inhibition, % at 16 µg/mL (by protocol); 0.25% of 86,000 active; Clostridium difficile clinical isolate growth, OD600, 24 h; hits give low values;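 active means mean growth activity at or below -80% and every replicate also at or below -80%; inconclusive means mean at or below -80% but some replicate above -80%; inactive means mean growth activity above -80%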;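 further: 0% = DMSO wells and -100% = levofloxacin 16 µg/mL wells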
T cruzi growth-2: blocks T. cruzi growth in NIH3T3 host cells | inhibition, % at 8.35 µM | 72% of 5,600 active | T. cruzi beta-gal in NIH3T3, GalScreen luminescence, 90 h | AID 651739 | shares compounds with T cruzi growth-1;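 active means mean replicate inhibition above about 95% and at least 55% of replicates individually reaching it, limit read from the data; inconclusive means only one of the two criteria is met; inactive means neither criterion is met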
T cruzi growth-3: Trypanosoma cruzi proliferation inhibition. shares compounds with T cruzi growth-1. T. cruzi beta-gal in NIH3T3, GalScreen luminescence, 90 h. inhibition, % at 2.09 µM. 21% of 5,600 active;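 active means mean inhibition above about 95%, with at least 55% of replicates also reaching it, limit read from the data; inconclusive means meets just one of the two conditions; inactive means meets neither condition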;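 further: plate controls were neutral control median for no effect and positive control median for full effect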
3T3 cytotox: cytotoxicity in mouse NIH/3T3 fibroblasts | NIH/3T3 viability, CellTiter-Glo ATP luminescence, 90 h | 14% of 5,600 active | cytotoxicity (signal decrease), % at 8.35 µM | shares compounds with T cruzi growth-1;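 active means mean signal decrease across replicates above about 35% based on untreated-well scatter, with enough replicates individually passing, limit read from the data; inconclusive means no rule stated though some were filed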;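 further: 0% = median of neutral control wells and 100% = median of positive control wells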
3T3 cytotox 2: kills mouse NIH/3T3 fibroblasts; shares compounds with T cruzi growth-1; NIH/3T3 viability, CellTiter-Glo ATP luminescence, 90 h; inhibition, % at 24.9 µM; 56% of 5,600 active; AID 651744;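 active means mean loss of cell viability signal at or above a set limit, and enough replicates individually reaching it; inconclusive means meets only the mean limit or only the replicate share; inactive means meets neither condition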;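 further: 0% = median of neutral control wells and 100% = median of positive control wells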
* = called active by the depositor; ? = inconclusive; nt = not tested or not shown. Rows were chosen to be rich in hits. Some 6.7% of all compounds tested hit in one or more screens of this group.

SMILES | T cruzi growth-1 | Pf Dd2 inh | C diff HTS | T cruzi growth-2 | T cruzi growth-3 | 3T3 cytotox | 3T3 cytotox 2
Cc1ccc(S(=O)(=O)N2C[C@@H]3N[C@H](C2)[C@@H]3c2ccc(-c3cccc(C)c3)cc2)cc1 | nt | -63.3 | 1.3 | nt | nt | nt | nt
C[C@H](CO)N1C[C@H](C)[C@@H](CN(C)CC2CCCC2)Oc2cc(C3=CCCCC3)ccc2S1(=O)=O | 105.9* | -50.6 | 6.0 | 97.3* | 76.8 | 13.5 | 103.4*
CN1C(=O)c2cc(NC(=O)NC3CCCC3)ccc2OC[C@@H]2O[C@H](CC(=O)NCC3CC3)CC[C@@H]21 | 2.3 | 8.7 | -11.7 | nt | nt | nt | nt
O=C(c1ccc(F)cc1)N1CCCCN2[C@H](C1)[C@H](c1ccc(-c3ccccc3)cc1)[C@@H]2CO | 93.0 | -10.4 | 29.7 | nt | nt | nt | nt
C[C@@H]1CN([C@@H](C)CO)C(=O)Cc2cc(NC(=O)Nc3ccc(C(F)(F)F)cc3)ccc2O[C@@H]1CN(C)C(=O)Nc1ccc(F)cc1 | 3.5 | -9.9 | -4.3 | nt | nt | nt | nt
C[C@H](CO)N1C[C@H](C)[C@H](CN(C)Cc2ccc(C(F)(F)F)cc2)Oc2c(NC(=O)C3CCCCC3)cccc2C1=O | -71.8 | -30.2 | 15.9 | nt | nt | nt | nt
CCC(=O)Nc1ccc2c(c1)C(=O)N(C)[C@@H]1CC[C@@H](CC(=O)NCCCN(C)C)O[C@@H]1CO2 | 53.7 | -11.6 | -6.1 | nt | nt | nt | nt
C[C@@H]1CN([C@@H](C)CO)S(=O)(=O)c2ccc(C#CC(C)(C)O)cc2O[C@H]1CN(C)Cc1ccc(-c2ccccc2)cc1 | 118.2* | -55.7 | 7.6 | 91.3 | 113.2* | 116.4* | 107.0*
C[C@H](CO)N1C[C@H](C)[C@H](CN(C)Cc2ccncc2)Oc2cc(C3=CCCCC3)ccc2S1(=O)=O | 116.0* | -73.1 | 12.0 | 98.1* | 83.7 | 57.8* | 82.7*
C[C@@H]1CCCCO[C@@H](CN(C)C(=O)Nc2ccc(F)cc2)[C@H](C)CN([C@@H](C)CO)C(=O)c2cc(NC(=O)Nc3cccc4ccccc34)ccc2O1 | 90.8 | -7.2 | -8.1 | nt | nt | nt | nt
O=S(=O)(Cc1ccccc1)N1CCCCN2[C@@H](CO)[C@H](c3ccc(-c4cncnc4)cc3)[C@@H]2C1 | 84.9 | -18.4 | -1.9 | nt | nt | nt | nt
O=C(C[C@H]1CC[C@@H]2[C@H](COC[C@@H](O)CN2S(=O)(=O)c2cccc(Cl)c2)O1)Nc1ccc(-c2ccccc2)cc1 | 103.4* | -38.5 | 6.2 | 88.9 | 107.9* | 51.9* | 104.6*
COc1ccc(NC(=O)Nc2ccc3c(c2)C(=O)N([C@@H](C)CO)C[C@@H](C)[C@H](CN(C)C(=O)C2CCCCC2)OCCCC[C@@H](C)O3)cc1 | ? | -25.4 | -5.8 | ? | 15.7 | -4.0 | -2.2
Cc1ccc(S(=O)(=O)Nc2ccc3c(c2)CC(=O)N([C@H](C)CO)C[C@@H](C)[C@H](CN(C)C(=O)Nc2cccc4ccccc24)O3)cc1 | 17.9 | -12.4 | 5.6 | nt | nt | nt | nt
C[C@@H]1CN([C@@H](C)CO)C(=O)Cc2cc(NC(=O)CCN3CCOCC3)ccc2O[C@H]1CN(C)CC1CC1 | -4.9 | -1.0 | 1.3 | nt | nt | nt | nt
CC(=O)N1CC(=O)N2[C@@H](CO)[C@H](c3ccc(-c4cccc(C(=O)N(C)C)c4)cc3)[C@@H]2C1 | nt | -6.2 | -1.0 | nt | nt | nt | nt
C[C@H](CO)N1C[C@H](C)[C@H](CN(C)Cc2ccc(Oc3ccccc3)cc2)Oc2c(NC(=O)Nc3ccc4c(c3)OCO4)cccc2C1=O | 87.8 | -12.8 | -1.9 | nt | nt | nt | nt
CO[C@@H](CN(C)S(=O)(=O)c1cccc(Cl)c1)[C@@H](C)CN([C@@H](C)CO)S(=O)(=O)c1ccc(Cl)cc1 | 104.4* | -39.5 | nt | 98.5* | 59.0 | ? | 66.8*
CC(C)NC(=O)N1CCCCN2[C@H](CO)[C@H](c3ccc(C#CC4CC4)cc3)[C@@H]2C1 | 30.2 | 31.6 | -11.6 | nt | nt | nt | nt
COc1ccc(C#Cc2cnc3c(c2)C(=O)N([C@H](C)CO)C[C@H](C)[C@H](CN(C)C(=O)Nc2cccc(OC)c2)O3)cc1 | 42.1 | -30.1 | 10.4 | nt | nt | nt | nt
Cc1ccccc1-c1ccc([C@H]2[C@H]3CN(C(=O)c4cccnc4)CCCCN3[C@H]2CO)cc1 | 36.3 | 24.7 | -2.9 | nt | nt | nt | nt
COc1ccccc1NC(=O)N1CCCCN2[C@H](C1)[C@H](c1ccc(C#Cc3ccccc3)cc1)[C@@H]2CO | 114.0* | -25.1 | 3.8 | 103.7* | 79.5 | 27.2 | 30.5*
CN(C)CCCNC(=O)C[C@@H]1CC[C@@H](NC(=O)c2ccccc2F)[C@H](CO)O1 | 0.4 | 12.5 | nt | nt | nt | nt | nt
COc1ccccc1-c1cnc2c(c1)C(=O)N([C@H](C)CO)C[C@H](C)[C@H](CN(C)C(C)=O)O2 | ? | 52.2 | -3.9 | 35.1 | 2.2 | 18.7 | -5.9
Cc1ccc(S(=O)(=O)Nc2ccc3c(c2)C(=O)N([C@@H](C)CO)C[C@H](C)[C@H](CN(C)S(=O)(=O)c2ccccc2)OCCCC[C@H](C)O3)cc1 | 111.3* | -75.2 | -14.0 | 106.3* | 79.3 | 8.7 | 8.5
SMILES | T cruzi growth-1 | Pf Dd2 inh | C diff HTS | T cruzi growth-2 | T cruzi growth-3 | 3T3 cytotox | 3T3 cytotox 2
C[C@@H]1CN([C@@H](C)CO)C(=O)c2cc(NC(=O)C3CCCCC3)ccc2O[C@@H](C)CCCCO[C@H]1CN(C)Cc1ccc(C(=O)O)cc1 | 5.8 | 17.6 | -0.5 | nt | nt | nt | nt
C[C@@H](NC(=O)C[C@@H]1C[C@H]2c3cc(NC(=O)C4CCC4)ccc3O[C@H]2[C@H](CO)O1)c1ccccc1 | 2.3 | -8.0 | -1.8 | nt | nt | nt | nt
CCc1cnc(N2[C@@H](C#N)[C@H](c3ccc(C#CCC4CCCC4)cc3)[C@@H]2CO)s1 | 104.6* | -55.2 | -7.2 | 107.9* | ? | -7.0 | 12.0
C[C@@H]1CN([C@@H](C)CO)C(=O)c2cc(NS(=O)(=O)c3ccccc3)ccc2O[C@@H](C)CCCCO[C@H]1CN(C)S(=O)(=O)c1ccccc1 | 30.8 | 20.3 | nt | nt | nt | nt | nt
Cc1ccc(-c2ccc3c(c2)O[C@H](CN(C)Cc2ccncc2)[C@@H](C)CN([C@@H](C)CO)S3(=O)=O)cc1 | 123.8* | -51.4 | -34.9 | 102.8* | 104.0* | 69.2* | 103.3*
Cc1cccc(-c2ccc([C@H]3[C@H](CO)N4CCCCN(C(=O)c5ccncc5)C[C@@H]34)cc2)c1 | 67.6 | 16.8 | -3.3 | nt | nt | nt | nt
C[C@H]1CN([C@@H](C)CO)S(=O)(=O)c2ccc(C#CC3CCCCC3)cc2O[C@@H]1CN(C)C(=O)Cc1ccncc1 | 83.4 | -67.7 | nt | nt | nt | nt | nt
O=C(C[C@@H]1CC[C@H]2[C@@H](COC[C@@H](O)CN2CCC(F)(F)F)O1)N1CCC(Cc2ccccc2)CC1 | 59.1 | -5.6 | -0.1 | nt | nt | nt | nt
C[C@@H]1CN([C@@H](C)CO)S(=O)(=O)c2ccc(C#Cc3ccc(F)cc3)cc2O[C@@H]1CN(C)S(C)(=O)=O | ? | -10.6 | -2.8 | 90.9 | 35.9 | 35.5* | 74.2*
COc1ccc(CN(C)C[C@H]2Oc3ccc(NS(=O)(=O)c4ccc(Cl)cc4)cc3CC(=O)N([C@H](C)CO)C[C@H]2C)cc1 | 86.1 | 6.2 | -14.6 | nt | nt | nt | nt
C[C@@H]1CCCCO[C@@H](CN(C)C(=O)c2ccccc2)[C@H](C)CN([C@@H](C)CO)C(=O)c2cc(NS(=O)(=O)c3ccccc3)ccc2O1 | -14.9 | 7.7 | nt | nt | nt | nt | nt
C[C@H](CO)N1C[C@H](C)[C@@H](CN(C)S(C)(=O)=O)OCCCC[C@H](C)Oc2ccc(NS(=O)(=O)c3ccc(F)cc3)cc2C1=O | -48.9 | -32.4 | -6.3 | nt | nt | nt | nt
C[C@@H]1CCCCO[C@H](CN(C)C(=O)NC2CCCCC2)[C@H](C)CN([C@@H](C)CO)C(=O)c2cc(NC(=O)Nc3cccc4ccccc34)ccc2O1 | 108.4* | 0.5 | -11.7 | 105.9* | 77.2 | -27.8 | -1.6

High-throughput results (PubChem)
